PubChem BioAssay (NCATS)
Records with an inconclusive call do not appear. A call without a number means that no potency is given here. Active and inactive are the calls of the source. Calls come from the whole dose curve; as a rule, active = well fitted curve in the direction sought with a large enough effect; inconclusive = small, poorly fitted or top-dose-only effect, or another doubt; inactive = no such curve, though single readings can be large; an effect the other way counts as inactive or inconclusive.

Test: qHTS of pediatric cancer cell lines to identify multiple opportunities for drug repurposing: Confirmatory screen for SK-N-MC cells (AID 1347111);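 note: potency is the fitted concentration of half-maximal effect; cells exposed to compound for 48 h before the readout; nearly all actives have a fitted effect of over 70% in size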
Settings: SK-N-MC cell viability; series mostly up to 45.9 µM
In short: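 SK-N-MC cells at 500-1,000 cells/well in growth media were pre-incubated 5 h, then exposed to compounds at 11-point dilutions for 48 h at 37 degrees C, 5% CO2. Viability was read as CellTiter-Glo luminescence.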

Structure (SMILES) | Potency
CC[C@H]1C=CC=CC[C@@H](C)[C@H](O)[C@@](C)(O)C(=O)[C@@H](C)[C@H](O)[C@@H](C)C(=O)[C@@H](C)[C@H](O)[C@@H](C)C=CC(=O)O[C@@H]2[C@@H](C)[C@H](CC1)O[C@]1(CC[C@H](C)[C@H](C[C@@H](C)O)O1)[C@H]2C | 0.233 µM (active)
O=[N+]([O-])c1c(Cl)c(Cl)cc(Cl)c1Cl | 38 µM (active)
COc1ccc2c(c1)CN(C)CC2c1ccc(Cl)c(Cl)c1 (centres undefined) | 6.57 µM (active)

Test: qHTS of pediatric cancer cell lines to identify multiple opportunities for drug repurposing: Confirmatory screen for BT-12 cells (AID 1347112); note: nearly all actives have a fitted effect of over 55% in size
Settings: BT-12 rhabdoid tumor cells, viability; series mostly up to 45.9 µM
In short: (§1)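 Viability after 48 h compound treatment at 37C, 500-1,000 cells/well, read as ATP luminescence with CellTiter-Glo. Primary screens used 11-point (MIPE, 0.78 nM-46 µM) or 8-point (NPC, 0.59 nM-46 µM) final concentrations; follow-up screens used 11-point dilutions.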

Structure (SMILES) | Potency
O=[N+]([O-])c1c(Cl)c(Cl)cc(Cl)c1Cl | inactive
COc1ccc2c(c1)CN(C)CC2c1ccc(Cl)c(Cl)c1 (centres undefined) | inactive
O=C(O)COc1nc(Cl)c(Cl)cc1Cl | inactive

Test: qHTS of pediatric cancer cell lines to identify multiple opportunities for drug repurposing: Confirmatory screen for LAN-5 cells (AID 1347113); note: nearly all actives have a fitted effect of over 65% in size; note: potency is the fitted concentration of half-maximal effect
Settings: LAN-5 neuroblastoma cell viability; series mostly up to 45.9 µM
In short: as §1

Structure (SMILES) | Potency
S=C(SSC(=S)N1CCCCC1)N1CCCCC1 | 1.04 µM (active)
O=C(O)COc1nc(Cl)c(Cl)cc1Cl | inactive
Cc1c(N)nc([C@H](CC(N)=O)NC[C@@H](N)C(N)=O)nc1C(=O)N[C@H](C(=O)N[C@@H](C)[C@H](O)[C@@H](C)C(=O)N[C@@H](C(=O)NCCc1nc(-c2nc(C(=O)NCCC[S+](C)C)cs2)cs1)[C@@H](C)O)C(O[C@H]1O[C@H](CO)[C@H](O)[C@@H](O)[C@@H]1O[C@H]1O[C@H](CO)[C@@H](O)[C@H](OC(N)=O)[C@H]1O)c1cnc[nH]1 (some centres undefined) | inactive
